Reference: PubChem BioAssay (NCATS)
A number with no mark means an inactive call. Records with an inconclusive call do not appear. Where a call stands in place of a potency, no number is given. Active and inactive are the calls of the source. Calls come from the whole dose curve; as a rule, active = well fitted curve in the direction sought with a large enough effect; inconclusive = small, poorly fitted or top-dose-only effect, or another doubt; inactive = no such curve, though single readings can be large; an effect the other way counts as inactive or inconclusive. Where a SMILES comes first, the peptide text is derived from it.

Columns and labels:
[1] = molecular target: Phospholipid hydroperoxide glutathione peroxidase GPX4 (Homo sapiens) (UniProt P36969); assay: Primary qHTS Assay for Inhibitors of Recombinant Selenoprotein Glutathione Peroxidase 4 (GPX4) (AID 1845192); note: nearly all actives have a fitted effect of over 65% in size; for activity change, negative = inhibition: series mostly up to about 50 µM
How it was run: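 qHTS, GR-coupled: GPX4 200 nM + cpd 30 min RT → GSH 1 mM, NADPH 0.5 mM, GR 100 nM → CHP 0.5 mM start; fluor 340/450 at t0 and t15 min; no-enzyme wells as control.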

[2] = molecular target: Luciferin 4-monooxygenase (Photinus pyralis) (UniProt P08659); assay: Primary firefly luciferase (FLuc) qHTS assay for identification of artifact compounds. (AID 1845220); note: nearly all actives have a fitted effect of over 60% in size; note: potency is the fitted concentration of half-maximal effect; for activity change, negative = inhibition: series mostly up to about 54 µM
How it was run: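 qHTS, 15 min compound preincubation with substrate (10 uM luciferin, 10 uM ATP) at RT, then 10 nM FLuc; 5 min; luminescence; % inhibition vs no-enzyme/DMSO controls, 4-parameter Hill fit.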

[3] = Primary fluorescence-based thiol-reactive (MSTI) qHTS assay for identification of artifact compounds. (AID 1845221); note: nearly all actives have a fitted effect of over 65% in size; note: potency is the fitted concentration of half-maximal effect;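 for activity change, negative = thiol reactive: series mostly up to about 54 µM; thiol-reactive compounds lower the probe fluorescence signal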
How it was run: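 Curve-fitted percent inhibition (4-parameter Hill) derived from fluorescence, Ex 525/Em 598 nm, scaled with Acetyl-MSTI and MSTI; 1 h incubation at room temperature.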

[4] = molecular target: Glutathione peroxidase 1 (Homo sapiens) (UniProt P07203); assay: Primary qHTS Assay for Inhibitors of Recombinant Selenoprotein Glutathione Peroxidase 1 (GPX1) (AID 1845191); note: nearly all actives have a fitted effect of over 65% in size
How it was run: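 GPX1 10 nM, GR 100 nM, GSH 1 mM, NADPH 0.5 mM, CHP 0.5 mM (final). 30-min cpd preincubation, RT. Ex340/Em450 read t=0, t=15 min.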

Sequence of Phospholipid hydroperoxide glutathione peroxidase GPX4 (Homo sapiens) (P36969 whole entry, looked up): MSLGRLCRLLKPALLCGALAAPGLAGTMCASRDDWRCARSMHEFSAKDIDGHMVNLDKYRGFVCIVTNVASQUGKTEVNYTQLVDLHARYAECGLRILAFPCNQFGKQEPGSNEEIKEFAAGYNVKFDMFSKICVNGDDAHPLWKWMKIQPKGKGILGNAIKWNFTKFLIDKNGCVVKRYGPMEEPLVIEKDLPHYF
Sequence of Glutathione peroxidase 1 (Homo sapiens) (P07203 whole entry, looked up): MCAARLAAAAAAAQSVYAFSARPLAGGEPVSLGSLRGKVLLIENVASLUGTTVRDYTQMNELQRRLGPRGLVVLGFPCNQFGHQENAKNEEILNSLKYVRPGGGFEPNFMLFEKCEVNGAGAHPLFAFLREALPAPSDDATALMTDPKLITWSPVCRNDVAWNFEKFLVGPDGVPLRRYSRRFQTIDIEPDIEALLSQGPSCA

With `NC1=NC2(c3cc(NC(=O)c4ccc(F)cn4)ccc3F)COCC2CS1` (stereo unspecified) the Potency [1] was “inactive”, the Potency [2] was “inactive” and the Potency [3] was “inactive”.
In the case of `Cc1ccc2[nH]c(=O)c(C3=NN(C(=O)CCC(=O)O)C(c4ccc(Br)cc4)C3)c(-c3ccccc3)c2c1` (stereo unspecified), the Potency [1] is reported as “inactive”, the Potency [2] is reported as “inactive” and the Potency [3] is reported as “inactive”.
In the case of `COC(=O)C1=CO[C@@H](O[C@@H]2O[C@H](CO)[C@@H](O)[C@H](O)[C@H]2O)C2C1CC(O)C2C` (stereo partly specified), the Potency [1] is reported as “inactive”, the Potency [2] is reported as “inactive” and the Potency [3] is reported as “inactive”.
For `CC1(C)CC[C@]2(C(=O)O)CC[C@]3(C)C(=CCC4[C@@]5(C)CC[C@H](O)C(C)(C)C5CC[C@]43C)C2C1` (stereo partly specified), the Potency [1] was “inactive” and the Potency [3] was “inactive”.
For `CCOC(=O)C(CCc1ccccc1)NC1CCCN2CCCC(C(=O)O)N2C1=O` (stereo unspecified), the Potency [1] was “inactive”, the Potency [2] was “inactive” and the Potency [3] was “inactive”.
In the case of `CC1(C)C2CC[C@]3(C)C(C(=O)C=C4[C@H]5C[C@@](C)(C(=O)O)CC[C@]5(C)CC[C@]43C)[C@@]2(C)CC[C@@H]1O` (stereo partly specified), the Potency [1] is reported as “inactive”, the Potency [2] is reported as “inactive” and the Potency [3] is reported as “inactive”.
For `CC1(C)[C@H]2C[C@H](C/C=C\CCCC(=O)O)[C@@H](NC(=O)c3csc4ccc(O)cc34)[C@@H]1C2`, the Potency [1] was “inactive”, the Potency [2] was “inactive” and the Potency [3] was “inactive”.
In the case of `CCCSc1nc(NC2CC2c2ccc(F)c(F)c2)c2nnn(C3CC(OCCO)C(O)C3O)c2n1` (stereo unspecified), the Potency [1] is reported as “inactive”, the Potency [2] is reported as “inactive” and the Potency [3] is reported as “inactive”.
With `COc1cc(Nc2ccc([N+](=O)[O-])cc2C(=O)O)cc2ccccc12` the Potency [1] was “inactive”, the Potency [2] was “inactive” and the Potency [3] was 670 nM (active).
In the case of `CCCCS(=O)(=O)NC(Cc1ccc(OCCCCC2CCNCC2)cc1)C(=O)O` (stereo unspecified), the Potency [1] is reported as “inactive” and the Potency [3] is reported as “inactive”.
In the case of `COc1ccc(-n2c(SCC#N)nc3sc4c(c3c2=O)CCCC4)cc1`, the Potency [4] is reported as “inactive” and the Potency [3] is reported as “inactive”.
For `CC1(C)CC=C(c2cnc3ccccc3c2)c2cc(C(=O)Nc3ccc(C(=O)O)cc3)ccc21`, the Potency [2] was “inactive” and the Potency [3] was “inactive”.
With `CN(C)CCC[C@]1(c2ccc(F)cc2)OCc2cc(C#N)ccc21` the Potency [1] was “inactive”, the Potency [2] was “inactive” and the Potency [3] was “inactive”.
For `COC(=O)C1C(O)CCC2CN3CCc4c([nH]c5ccccc45)C3CC21` (stereo unspecified), the Potency [1] was “inactive” and the Potency [2] was “inactive”.
In the case of `CCCCCOC(=O)Nc1nc(=O)n(C2O[C@H](C)[C@@H](O)[C@H]2O)cc1F` (stereo partly specified), the Potency [1] is reported as “inactive”, the Potency [2] is reported as “inactive” and the Potency [3] is reported as “inactive”.
With `COc1cc(C)c(C(=O)OC2C(C)OC(OC3CCC(C)C4C3C=C(C)C3/C(C)=C\CC/C(C)=C/C5(C)C=C(C(=O)O)C(C)CC56OC(=O)/C(=C(\O)C34C)C6=O)C(O)C2O)c(OC)c1` (stereo unspecified) the Potency [1] was “inactive”, the activity change, negative = inhibition [2] was 1.3% [at 11.6 µM] and the activity change, negative = thiol reactive [3] was 142% [at 11.5 µM].
In the case of `CC(C)C1NC(=O)CNC(=O)C2CCCN2C(=O)C(Cc2c[nH]c3ccccc23)NC(=O)CNC(=O)C(Cc2ccc(O)cc2)NC(=O)CNC1=O` (stereo unspecified) (cyclo(GVGYGWP); configuration not given here), the Potency [4] is reported as “inactive”, the Potency [2] is reported as “inactive” and the Potency [3] is reported as “inactive”.
In the case of `CC(C)(Oc1ccc(-c2nc3cc(Cl)ccc3s2)cc1)C(=O)O`, the Potency [4] is reported as “inactive”, the Potency [2] is reported as 2390 nM (active) and the Potency [3] is reported as “inactive”.
For `CC1(C)CC[C@]2(C(=O)O)CC[C@]3(C)C(=CCC4[C@@]5(C)C(=O)C[C@H](O)[C@@](C)(CO)C5CC[C@]43C)[C@@H]2C1` (stereo partly specified), the Potency [4] was “inactive”, the Potency [2] was “inactive” and the Potency [3] was “inactive”.
With `CN1CCCC1Cc1c[nH]c2ccc(CCS(=O)(=O)c3ccccc3)cc12` (stereo unspecified) the Potency [1] was “inactive” and the Potency [3] was “inactive”.
With `CCc1cccc2c3c([nH]c12)[C@@](CC)(CC(=O)O)OCC3` the Potency [1] was “inactive” and the Potency [2] was “inactive”.
For `CCOC(=O)C(CCc1ccccc1)NC(C)C(=O)N1Cc2ccccc2CC1C(=O)O` (stereo unspecified), the Potency [1] was “inactive”, the Potency [2] was “inactive” and the Potency [3] was “inactive”.
For `CC(=O)Nc1cccc2c1c(Sc1ccc(Cl)cc1)c(C)n2CC(=O)O`, the Potency [1] was “inactive”.
For `COc1ccnc2[nH]cc(C(=O)C(=O)N3CCN(C(=O)c4ccccc4)CC3C)c12` (stereo unspecified), the Potency [1] was “inactive”, the Potency [2] was “inactive” and the Potency [3] was “inactive”.
In the case of `CC(C)c1ccc2c(c1)CCC1[C@](C)(C(=O)O)CCC[C@]21C` (stereo partly specified), the Potency [4] is reported as “inactive” and the Potency [3] is reported as “inactive”.
For `CC(=O)OCC1=CCC2C(C)(C)CCCC2(C)C12CCC(C)(CC(=O)O)O2` (stereo unspecified), the Potency [4] was “inactive”, the Potency [2] was “inactive” and the Potency [3] was “inactive”.
In the case of `Cc1ccccc1N1CCN(S(=O)(=O)C[C@]23CC[C@H](C[C@@H]2NC(=O)[C@@H](N)CCS(C)(=O)=O)C3(C)C)CC1`, the Potency [1] is reported as “inactive”, the Potency [2] is reported as “inactive” and the Potency [3] is reported as “inactive”.
In the case of `COC(O)(CC(C)C)C1Oc2cc(C)[nH]c(=O)c2O1` (stereo unspecified), the Potency [1] is reported as “inactive”, the Potency [2] is reported as “inactive” and the Potency [3] is reported as “inactive”.
For `CC(C)=CCC[C@](C)(O[C@@H]1O[C@H](CO[C@@H]2OC[C@H](O)[C@H](O)[C@H]2O)[C@@H](O)[C@H](O)[C@H]1O)[C@H]1CC[C@]2(C)[C@@H]1[C@H](O)C[C@@H]1[C@@]3(C)CC[C@H](O[C@@H]4O[C@H](CO)[C@@H](O)[C@H](O)[C@H]4O[C@@H]4O[C@H](CO)[C@@H](O)[C@H](O)[C@H]4O)C(C)(C)[C@@H]3CC[C@]12C`, the Potency [1] was “inactive”, the Potency [2] was “inactive” and the Potency [3] was “inactive”.
In the case of `O=C(O)c1ccnc2cc(-c3nc4ccccc4n3CCN3CCCCC3)sc12`, the Potency [2] is reported as “inactive” and the Potency [3] is reported as “inactive”.
For `C[C@@H]1O[C@@H](OC2C(O[C@H]3[C@H](O[C@H]4CC[C@@]5(C)C(CC[C@]6(C)C5CC=C5C7CC(C)(C)CC(O)[C@]7(C)CC[C@]56C)C4(C)C)O[C@H](C(=O)O)[C@@H](O)[C@@H]3O)OC(CO)C(O)C2O)[C@H](O)[C@H](O)[C@H]1O` (stereo partly specified), the Potency [1] was “inactive”, the activity change, negative = inhibition [2] was 2.46% [at 11.6 µM] and the activity change, negative = thiol reactive [3] was 22.1% [at 11.5 µM].
For `C[C@@H]1CC[C@]2(C(=O)O[C@@H]3O[C@H](CO[C@@H]4O[C@H](CO)[C@@H](O[C@@H]5O[C@@H](C)[C@H](O)[C@@H](O)[C@H]5O)[C@H](O)[C@H]4O)[C@@H](O)[C@H](O)[C@H]3O)CC[C@]3(C)C(=CCC4[C@@]5(C)C[C@@H](O)[C@H](O)[C@@](C)(CO)C5CC[C@]43C)C2[C@H]1C` (stereo partly specified), the Potency [1] was “inactive”, the activity change, negative = inhibition [2] was 3.24% [at 11.6 µM] and the activity change, negative = thiol reactive [3] was 329% [at 11.5 µM].
For `CC(C)C[C@H](NC(=O)[C@@H]1O[C@H]1C(=O)O)C(=O)NCCCCN=C(N)N`, the Potency [1] was “inactive”, the Potency [2] was “inactive” and the Potency [3] was “inactive”.
For `CC(=O)O[C@H]1C[C@@H](O)C(C)(C)C2C[C@@H](OC(C)=O)[C@]3(C)C(CC[C@@]4(C)[C@H](c5ccoc5)OC(=O)[C@H]5O[C@]543)[C@]21C` (stereo partly specified), the Potency [4] was “inactive”, the Potency [2] was “inactive” and the Potency [3] was “inactive”.
